Results published in PubChem BioAssay AID602476 (National Center for Advancing Translational Sciences (NCATS), 2012).
Records with an inconclusive call do not appear. A call without a number means that no potency is given here. Calls of active or inactive are those of the source. Calls come from the whole dose curve; as a rule, active = well fitted activation curve with a large enough effect; inconclusive = small, poorly fitted or top-dose-only effect; inactive = flat fitted curve, though single readings scatter.

assay: FLuc inhibitory activity for the follow-up compounds in a cell-based translational read-through assay; details: GripTite 293 FLucUGA read-through, luminescence, 48 h; series mostly up to 38.3 µM
From the text: NCGC Assay Overview: Firefly (Photinus pyralis) luciferase is one of the most commonly used transcriptional reporters. It is considered one of the more dynamically responsive reporters - that is, responsive to changes in reporter transcription - as it requires no post-translational modifications and is enzymatically active directly after protein synthesis (Wood, 1998). With no endogenous expression in mammalian cells and without the requirement of external excitation, it offers very little background signal, thus generally providing excellent signal to background for most assays. Previous profiling work to determine the prevalence of compounds that affect FLuc enzymatic activity (PubChem AID 411) identified that ~3% of the MLSMR library (then at ~72K) inhibited FLuc (Auld et al., 2008). […] Of the compounds identified in this profile that inhibited FLuc, 151 compounds were selected for further analysis, in an effort to better understand their mode of inhibiting FLuc. The assay described here was to determine the activity of the compounds in a cell-based firefly luciferase reporter gene assay originally designed to identify compounds that enchanced translational read-through of a FLuc cDNA that contained a premature stop codon (Auld et al., 2009; Auld et al., 2010). Compounds that enhance translational read-through or compounds that stabilize FLuc intracellularly are identified as active compounds in the assay.
NCGC Assay Protocol Summary: Reagents: Transient transfection of FlucUGA construct: TransFast Transfection Reagent (Promega #E2431); FLucUGA construct (refer to Auld et al., 2009) #GripTite 293 MSR Cell Line (Invitrogen #R795-07) #Complete growth media: DMEM (Invitrogen #11965), 10% HIFBS, 0.1mM MEM NEAA, 5mL/L pen-strep (of 5000U/mL stock), 600ug/mL Geneticin #Assay media: DMEM without phenol red (Invitrogen #21063), 5% charcoal-stripped HIFBS (Hyclone #SH30071.03), 0.1mM MEM NEAA In-house detection reagent: 300mM Tris-HCl, 300mM Trizma base, 300mM MgCl, 1% Triton-X100, 5mM DTT, 500uM Coenzyme A trilithium salt (Sigma #C3019),450uM ATP (Sigma #A7699), 1mM D-luciferin sodium salt monohydrate (Biosynth #L8240) Control compounds used were two known firefly luciferase inhibitors (3-(5-(3-chlorophenyl)-1,2,4-oxadiazol-3-yl)benzoic acid and 5-(2-fluorophenyl)-3-phenyl-1,2,4-oxadiazole), and DMSO. Assay Summary: Transient transfection of FlucUGA construct: Day 1: GripTite cells were plated in T175 flasks at a density of 1.75 x 10^7 cells/T175 flask in complete growth media without Geneticin and allowed to grow ON in a 37 degrees Celsius incubator. Day 2: Cells in T175 flask were transfected - with 10ug of DNA and 30uL Transfast in 12mL complete growth media without serum and without Geneticin for 4 hours at 37 degrees Celsius. After incubation, cells were trypsinized, spun down, and resuspended to a concentration of 3.3 x 10^5 cells/mL in assay media. 6uL of cells in assay buffer were dispensed at 2000cells/well (3.3 x 10^5 cells/mL) into Greiner solid-white TC-treated 1536-well plates using a Multidrop Combi (Thermo Fisher Scientific). Plates were incubated for one hour at 37 degree Celsius, 95% humidity, 5% CO2. These assay plates were then treated with 23nL of compound or DMSO using a Kalypsys pin tool, which allows for delivery of a 12-point titration of each compound to the assay plate, with a final compound concentration ranging from approximately ~38uM to 0.2nM. Assay plates were then incubated for 48 hours. After incubation, plates were washed three times with DPBS (7uL/well). After the third wash, 6uL of DPBS was added to each well. 3uL of 3X luciferase detection reagent was then added to each well using a flying reagent dispenser (FRD). After a 15 minute incubation to allow for cell lysis, luciferase activity was measured using a ViewLux CCD imager (PerkinElmer), with an average exposure time of 2-12 seconds.

Row | SMILES | Potency
1 | Cc1cccc(NS(=O)(=O)c2cccc(C(=O)Nc3cccc(C(=O)O)c3)c2)c1 | inactive
2 | COc1cc(C(=O)Nc2cc(C)c(O)c(-c3nc4ccccc4s3)c2)cc(OC)c1OC | inactive
3 | CC(=O)Nc1cccc(C(=O)Nc2ccccc2C(=O)O)c1 | inactive
4 | O=C(Nc1ccccc1C(=O)O)c1cccc(NC(=O)c2ccccc2Cl)c1 | inactive
5 | O=C(Nc1ccccc1C(=O)O)c1cccc(NC(=O)c2ccc(Br)o2)c1 | inactive
6 | CN(C)S(=O)(=O)c1ccc(C(=O)Nc2cccc(C(=O)O)c2)cc1 | inactive
7 | CCOc1ccc2nc(NC(=O)c3cc([N+](=O)[O-])ccc3N3CCOCC3)sc2c1 | inactive
8 | CC(C)c1ccc(C(=O)Nc2ccc(-c3nc4ccccc4s3)c(Cl)c2)cc1 | inactive
9 | COc1ccc(C(=O)Nc2ccccc2-c2nc3ccccc3s2)c(OC)c1 | inactive
10 | COc1cccc(-c2nc3ccccc3s2)c1 | 1260 nM (active)
11 | COc1ccc(-c2cccc(C(=O)Nc3cccc(C(=O)O)c3)c2)cc1 | 11300 nM (active)
12 | COc1ccccc1C(=O)Nc1ccc(C(=O)O)cc1 | inactive
13 | COc1ccc2nc(NC(=O)c3ccc(S(=O)(=O)N4CCCC(C)C4)cc3)sc2c1 (stereo unspecified) | inactive
14 | CC(C)(C)C(=O)Nc1ccc(-c2nc3ccccc3s2)cc1 | 31.8 nM (active)
15 | COc1ccc2nc(NC(=O)c3cnccn3)sc2c1 | 565 nM (active)
16 | O=C(O)c1ccc(NC(=O)c2cc(S(=O)(=O)N3CCCCC3)c(Cl)cc2Cl)cc1 | inactive
